The results in this text go back to PubChem BioAssay (NCI).

Test systems include NCI-H23 lung; NCI-H322M lung; HOP-62 NSCLC; NCI-H460 lung; HOP-92 NSCLC; NCI-H522 lung; A549/ATCC NSCLC; 786-0 renal; COLO 205 colon; DU-145 prostate; K-562 leukemia; MALME-3M melanoma; MDA-MB-231 breast; RXF 393 renal; SF-268 CNS; SF-295 CNS; SF-539 CNS; UACC-257 melanoma; M14 melanoma; HCT-15 colon.
Common to all, as to assay: NCI-60 one-dose screen, 48 h (100 = growth as untreated, 0 = no growth, -100 = all killed)
Common to all, as to conditions: 10 µM unless noted

Compounds without any hit were thinned out: in the full panel of roughly 83,000, 20% have a hit.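 Single-concentration screen, 48 h exposure, 96-well plates. Endpoint: percent growth. Below 10 = active.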 Values without a mark were called inactive. Activity calls are given as the source filed them.

`CS(=O)(=O)Nc1ccc(C(=O)NC(C(=O)NO)c2ccc(-c3cccc(F)c3)cc2)cc1` (stereo not given): the growth is 45.6% with NCI-H23 lung; 53.5% in the test with NCI-H322M lung; 99.1% in the test on HOP-62 NSCLC; 89.7% in the test on NCI-H460 lung; -8.77% (active) in the test on HOP-92 NSCLC; 30% in the test with NCI-H522 lung. Also, the growth in the test with A549/ATCC NSCLC is 103%; in the test on 786-0 renal it was 72.8%; in the test with COLO 205 colon, 109%; with DU-145 prostate, 83.5%; with K-562 leukemia it was 90%; in the test on MALME-3M melanoma, 92%. Also, the growth in the test with MDA-MB-231 breast was 42.1%; with RXF 393 renal, 106%; in the test on SF-268 CNS, 47.3%; in the test with SF-295 CNS it was 93.7%; in the test on SF-539 CNS it was 92.6%; with UACC-257 melanoma, 101%. Also, the growth in the test with M14 melanoma was 85.3%; in the test with HCT-15 colon it was 91.5%.

Turning to `O=[N+]([O-])c1cc2c(ccc3occc32)o1`, the growth was 39.5% in the test on NCI-H23 lung; 61% with NCI-H322M lung; 63.5% in the test with HOP-62 NSCLC; -28.2% (active) with NCI-H460 lung; 26.6% in the test on HOP-92 NSCLC; 25.7% with NCI-H522 lung. Besides, the growth is 26.1% in the test with A549/ATCC NSCLC; 71.3% in the test on 786-0 renal; -24.1% (active) with COLO 205 colon; -7.23% (active) in the test with DU-145 prostate; 11.9% with K-562 leukemia; -33.1% (active) in the test on MALME-3M melanoma. Further, the growth in the test with MDA-MB-231 breast is 17.3%; in the test on RXF 393 renal it was -2.62% (active); in the test on SF-268 CNS it was 18.5%; in the test on SF-295 CNS it was -34.9% (active); in the test with SF-539 CNS, 33.5%; in the test on UACC-257 melanoma, -20.1% (active). Further, the growth is -8.26% (active) with M14 melanoma and 12.1% in the test with HCT-15 colon.

Turning to `CC1CCCCN1CCCNC(=O)c1ccc2c(c1)sc1nc(-c3ccc(F)cc3)cn12` (stereo not given), the growth with NCI-H23 lung is 92.1%; with NCI-H322M lung, 107%; in the test with HOP-62 NSCLC, 90.9%; in the test with NCI-H460 lung, 102%; in the test on HOP-92 NSCLC, 83.1%; in the test with NCI-H522 lung, 102%. For the same compound, the growth with A549/ATCC NSCLC is 108%; in the test with 786-0 renal it was 78.8%; in the test on COLO 205 colon, 98%; in the test on DU-145 prostate it was 105%; in the test on K-562 leukemia it was 77%; with MALME-3M melanoma, 98.3%. In addition, the growth is 75.2% in the test with MDA-MB-231 breast; 91.7% in the test on RXF 393 renal; 92.8% with SF-268 CNS; 109% with SF-295 CNS; 98.6% with SF-539 CNS; 124% in the test with UACC-257 melanoma. Moreover, the growth with M14 melanoma was 97.1%; with HCT-15 colon, 104%.

Regarding `Nc1nc(-c2ccccc2Br)nn1-c1nc2ccccc2s1`, the growth with NCI-H23 lung is 98%; in the test on NCI-H322M lung it was 105%; with HOP-62 NSCLC, 105%; in the test with NCI-H460 lung, 100%; in the test on HOP-92 NSCLC, 99.6%; in the test on NCI-H522 lung, 85.6%. The growth with A549/ATCC NSCLC was 98.4%; in the test on 786-0 renal it was 104%; in the test with COLO 205 colon, 110%; in the test with DU-145 prostate, 110%; in the test with K-562 leukemia, 94.8%; in the test with MALME-3M melanoma, 105%. Also, the growth in the test with MDA-MB-231 breast is 101%; in the test with RXF 393 renal it was 104%; in the test with SF-268 CNS, 97.4%; in the test with SF-295 CNS it was 102%; in the test with SF-539 CNS, 99.6%; in the test on UACC-257 melanoma, 89%. Besides, the growth in the test with M14 melanoma was 98.3%; with HCT-15 colon, 97.2%.

As to `O=C(c1nc2ccccc2[nH]1)C1C(c2ccc(F)cc2)C2CC3CCCCC3N2[C@@]12C(=O)Nc1ccc(Cl)cc12` (stereo not given in full), the growth in the test with NCI-H23 lung is 57.2%; with NCI-H322M lung, 60.6%; with HOP-62 NSCLC it was 71.8%; with NCI-H460 lung, 21.4%; in the test with HOP-92 NSCLC it was 44.2%; in the test with NCI-H522 lung, 57.3%. The growth in the test on A549/ATCC NSCLC is 29.3%; in the test with 786-0 renal, 48.3%; with COLO 205 colon, 40.3%; with DU-145 prostate, 60.5%; in the test on K-562 leukemia, 29.4%; with MALME-3M melanoma, 42.6%. For the same compound, the growth in the test on MDA-MB-231 breast is 43.3%; in the test with RXF 393 renal, 9.81% (active); in the test with SF-268 CNS it was 57%; with SF-295 CNS, 29%; in the test with SF-539 CNS, 55.5%; in the test on UACC-257 melanoma, 58.9%. Also, the figures for the growth with M14 melanoma and with HCT-15 colon were 40.7% and 28%, respectively.

As for `O=c1oc2ccc(F)cc2c(=O)n1-c1ccc(Cl)cc1F`, the growth is 4.57% (active) with NCI-H23 lung; 7.62% (active) with NCI-H322M lung; -5.38% (active) with HOP-62 NSCLC; 3.17% (active) in the test with NCI-H460 lung; -14.3% (active) in the test on HOP-92 NSCLC; -16.9% (active) in the test on NCI-H522 lung. The growth with A549/ATCC NSCLC was 3.43% (active); with 786-0 renal, 1.85% (active); with COLO 205 colon it was 11.7%; in the test on DU-145 prostate, 17.1%; in the test on K-562 leukemia, 7.39% (active); with MALME-3M melanoma it was -19.6% (active). For the same compound, the growth is -17.2% (active) with MDA-MB-231 breast; -2.79% (active) in the test on RXF 393 renal; 12.7% in the test on SF-268 CNS; -28.5% (active) with SF-295 CNS; 4.31% (active) with SF-539 CNS; -17.4% (active) with UACC-257 melanoma. Also, the growth in the test on M14 melanoma was 5.11% (active); in the test with HCT-15 colon, 7.49% (active).

In the case of `CCN1C(=O)N(CC)C2Nn3c(s/c(=C\c4ccccc4F)c3=O)=NC21` (stereo not given), the growth in the test with NCI-H23 lung was 41.8%; with NCI-H322M lung, 59.4%; in the test on HOP-62 NSCLC, 59.3%; in the test on NCI-H460 lung it was 21.6%; with HOP-92 NSCLC it was 67.5%; in the test on NCI-H522 lung it was 27.5%. In addition, the growth in the test with A549/ATCC NSCLC was 31.6%; in the test on 786-0 renal, 49.3%; with COLO 205 colon it was 7.99% (active); in the test on DU-145 prostate, 37.4%; in the test on K-562 leukemia, 15.9%; with MALME-3M melanoma, 78.4%. For the same compound, the growth was 35.1% with MDA-MB-231 breast; 36.7% in the test on RXF 393 renal; 54.9% in the test with SF-268 CNS; 14.9% with SF-295 CNS; 11.6% in the test with SF-539 CNS; 65.2% in the test with UACC-257 melanoma. Moreover, the growth in the test with M14 melanoma is 23.3%; in the test on HCT-15 colon, 26.5%.

On to `S=C1NC2(c3ccccc3)CCC(=S)N2c2ccccc21` (stereo not given), for which the growth is 103% in the test on NCI-H23 lung; 95.8% with NCI-H322M lung; 98.2% in the test with HOP-62 NSCLC; 108% in the test with NCI-H460 lung; 99.1% with HOP-92 NSCLC; 90.7% in the test with NCI-H522 lung. Besides, the growth in the test with A549/ATCC NSCLC is 101%; in the test with 786-0 renal it was 104%; with COLO 205 colon it was 117%; in the test with DU-145 prostate it was 115%; in the test with K-562 leukemia, 93.6%; in the test with MALME-3M melanoma it was 99.5%. The growth in the test with MDA-MB-231 breast is 90.9%; with RXF 393 renal it was 116%; in the test on SF-268 CNS, 102%; in the test with SF-295 CNS, 107%; with SF-539 CNS it was 107%; in the test on UACC-257 melanoma, 110%. In addition, the figures for the growth with M14 melanoma and in the test on HCT-15 colon were 103% and 102%, respectively.
